The values below come from ChEMBL document CHEMBL3988442, “University of Dundee, Small-Polar-MMV Screening Library” (2021).

The structures appear in SMILES notation. About 13,000 (27%) of roughly 48,000 compounds showed an effect of 50% or more. The list shows a part of the results.

The assay relates to Wolbachia pipientis. The experiment in a line: Anti-Wolbachia Cell-Based Screen. It is filed as functional. More on the design: scale not given: in the data most compounds retested in dose-response had high values. To be noted: 5 µM.
Regarding `O=C(Cc1cccc(F)c1F)NS(=O)(=O)c1cncc(Cl)c1`, the “Percent Effect” value is recorded as -8.127%. Regarding `COc1ccc2c(c1)C1(CCN(Cc3ccncc3)CC1)N(C)CC2`, the “Percent Effect” value is -5.195%. In the case of `COc1cccc(CC(=O)NCC(Cc2ccc(F)cc2)C(N)=O)c1` (centres undefined), the “Percent Effect” value stood at 112.8%.

As for `Cc1c(C(=O)N2CCC3(CCC(=O)N(CCN(C)C)C3)CC2)ccn1C`, the “Percent Effect” value came to 2.177%. With `CC[C@@]1(O)CCN(C(=O)c2ccc(-c3ccco3)cc2)C[C@H]1O`, the “Percent Effect” value is listed as -5.125%. As to `COc1cc(Oc2ccc(C(F)(F)F)cn2)ccc1CN1CCCC1`, the “Percent Effect” value is reported as 2.757%. As for `COc1ccc(C)cc1CCNS(=O)(=O)c1ccc2c(c1)CCC(=O)N2`, the “Percent Effect” value is -14.2%. Regarding `CCn1c(C)nnc1CN(C)C1CCN(CC2CCC2)C1` (centres undefined), the “Percent Effect” value is 111.4%. As for `O=C(NCC(O)c1ccsc1)c1sccc1OC(F)F` (centres undefined), the figure is -10.31%; as for `COCCCN1CC2(CCCN(c3ncnc4[nH]ccc34)C2)CCC1=O` (centres undefined), 0.6665%; as for `CCc1cnc(N2C[C@H]3CN(Cc4ccc(OC)cc4)C(=O)[C@H]3C2)nc1`, -6.562%. As for `Cc1noc(NC(=O)c2ccc(OC(F)(F)F)cc2)n1`, the figure is 14.41%. For the compound `COC1CCN(C(=O)CCc2c(C)nc3ccnn3c2C)CC1`, the “Percent Effect” value is given as 2.453%. As for `CCN(Cc1ccncc1)C(=O)C(C)n1ccnc1C(C)C` (centres undefined), the figure is 110.2%; as for `O=C(CN1CCOc2ccc(Cl)cc21)NCCCn1cccn1`, -8.926%; as for `N#Cc1ccccc1C(=O)N1C[C@H]2CC[C@@H]1CN(c1ncccn1)C2`, -29.72%.

With `COc1ccc2c(c1)C1(CCN(Cc3cnn(C)c3)CC1)N(C)CC2.O=C(O)C(F)(F)F`, the “Percent Effect” value was found to be 2.583%. Regarding `N#Cc1ccnc(N2CCN(CC(O)c3cc(F)ccc3F)CC2)c1` (centres undefined), the “Percent Effect” value was -0.2819%.

For `CC(C)n1cnc(-c2nc(C(=O)N3CCN(C)CC3)c3ccccn23)c1`, the “Percent Effect” value is listed as 2.747%. `CN1CCOC(CNC(=O)CCCOCCc2ccccc2)C1` (centres undefined): the “Percent Effect” value is -8.698%.

As for `COCCC(=O)N1CCC(Nc2ncc(Br)cn2)CC1`, the “Percent Effect” value is recorded as -2.915%. As for `Cc1cc(C)n(CCC(=O)N2CCCC(n3cncn3)C2)n1` (centres undefined), the figure is -3.067%; as for `Cn1nccc1-c1nnn2c1COCC(CNC1CCOCC1)C2.O=C(O)C(F)(F)F.O=C(O)C(F)(F)F` (centres undefined), 88.78%.

Regarding `CCn1cc(CN2CCCC2c2nc(C(C)C)no2)cc1C#N` (centres undefined), the “Percent Effect” value is recorded as -5.015%. As for `CC(C)c1cccc(NC(=O)N2CC(N(C)C)C2)c1`, the figure is -4.396%. Turning to `CC1CCC(O)(CN2CCN(CCNC(=O)C3CCC3)CC2)CC1` (centres undefined), the “Percent Effect” value came to 8.242%. As for `COCCn1ccnc1C1CCN(C(=O)C(O)c2ccc(F)cc2)CC1` (centres undefined), the figure is -18.13%. As for `COc1nc2c(cc1C(=O)NCc1noc(-c3ccco3)n1)CCC2`, the figure is -22.9%. Regarding `Cc1cccc(-c2nc(CNC3CCc4ncnn4C3)no2)c1` (centres undefined), the “Percent Effect” value amounted to 121.2%. As for `Cc1cc(C(=O)N[C@H]2CN(CCO)C[C@@H]2C2CC2)sc1C`, the figure is -4.663%; as for `CCc1nccn1C1CCCN(C(=O)c2cc[nH]n2)C1` (centres undefined), 5.506%. As for `C[C@H]1CN(c2ccccn2)C[C@@]12CCN(Cc1cccnc1)C2=O.O=C(O)C(F)(F)F.O=C(O)C(F)(F)F`, the figure is 111.4%.

For `COCC(=O)N1Cc2nccn2CC(COc2cccnc2)C1` (centres undefined), the “Percent Effect” value is 115.8%. As for `O=C(N1CCOCC1)N1CCN(c2ccncc2Cl)CC1`, the figure is -18.06%; as for `CCCNC(=O)c1ccc(NC(=O)c2cccc(OCC)c2)cc1`, 17.24%.

`COc1cccc(N2CCC(CNC(=O)N(C)Cc3ccco3)C2)c1` (centres undefined): the “Percent Effect” value was -2.761%. Consider `Cn1cc(-c2nc(C3CCN(S(C)(=O)=O)CC3)cc3c2ncn3C)cn1`, for which the “Percent Effect” value is 6.413%.

In the case of `O=S(=O)(Nc1ncccc1F)c1cc(Cl)cc2c1OCC2`, the “Percent Effect” value is reported as -5.525%.

On to `Cn1ccnc1CNc1nccc(-c2ncnn2C)n1`, for which the “Percent Effect” value is listed as 23.33%. As for `CC(O)Cc1cn(CC2CCN(c3nccc4occc34)CC2)nn1` (centres undefined), the figure is 2.668%; as for `Cc1nn(C)c2nc(N(Cc3nccs3)C3CC3)sc12`, 96.11%. Take `CCN(Cc1cccc2c1OCO2)C(=O)NCCOC`: the “Percent Effect” value was determined as 78.96%. As for `CC(C)(NS(C)(=O)=O)c1nc(-c2ccc(F)cc2Cl)no1`, the figure is 95.59%.

`CC(C)NC(=O)COc1ccc(-c2nc(C(C)C)no2)cc1`: the “Percent Effect” value is 114.1%.

In the case of `Cl.Cl.O[C@@H]1C[C@@](CNCc2ccc(F)cc2)(COc2cccnc2)C[C@@H]1O`, the “Percent Effect” value is reported as -10.51%. As for `O=C(NCCN1CCOCC1)c1ccn(-c2ccccc2F)n1`, the figure is 7.854%; as for `O[C@@H]1CN(Cc2ccncc2)C[C@H]1Oc1ccccc1`, 125.9%. As for `Cn1ccc2c(-c3cc(N4CCCCC4)ncn3)ccnc21`, the figure is 102.2%; as for `CSCCC(O)C(=O)N1CCC(OCc2cccnc2)CC1` (centres undefined), -3.942%. As for `CCc1cn[nH]c1C1CCN(C(=O)c2cccc(O)c2C)CC1`, the figure is -3.715%; as for `CCSC1(CNc2ncc(Br)cn2)CCOCC1`, -0.7161%; as for `OCCN1CCN(Cc2coc(-c3ccc(Cl)cc3)n2)CC1`, 12.92%. As for `O=C(O)c1c[nH]c2cc(NS(=O)(=O)c3ccc(Cl)cc3F)ccc12`, the “Percent Effect” value amounted to 101.8%. As for `O=S(=O)(c1cc(F)ccc1F)N1CCCC1c1ccncc1` (centres undefined), the figure is 90.37%; as for `Cc1nnc2n1CCN(C(=O)CN(C)Cc1ccccc1)C2`, 125%; as for `Cc1cnc(CNC2CCc3nc(C(C)C)nn3C2)cn1` (centres undefined), 130.4%. In the case of `CCc1n[nH]c(SCC(=O)N2C[C@@H]3CC[C@H](C2)N(CC=C(C)C)C3)n1`, the “Percent Effect” value is recorded as 12.53%. On to `Cc1occc1C(=O)N1CCCN(Cc2cnn(C(C)C)c2)CC1`, for which the “Percent Effect” value was -5.086%. For `COC(=O)CNCC1(O)CCCN(Cc2cccc(F)c2F)C1=O` (centres undefined), the “Percent Effect” value is reported as 2.816%.

As to `Cc1nnc(NC(=O)NCCCN2CCC(C(N)=O)CC2)s1`, the “Percent Effect” value was determined as 105%. For `CC(C)(O)CCc1ccc(C(=O)NCCC2CCCOC2)cc1` (centres undefined), the “Percent Effect” value was -14.7%. As to `Cc1cnn(CC2CCCCN2C(=O)c2sccc2C#N)c1` (centres undefined), the “Percent Effect” value is recorded as -11.17%. `CNS(=O)(=O)CCCN1CCN(C(C#N)c2ccccc2)CC1` (centres undefined): the “Percent Effect” value is reported as 112.4%. As for `COc1ccc2cc(CN(C)CCN3CCCCC3=O)c(=O)[nH]c2c1`, the figure is 1.998%. As for `Cl.NCCC(=O)Nc1ccc(-c2ccccc2)cc1`, the “Percent Effect” value amounted to 116.3%. As for `CC(=O)N1[C@H](Cn2cncn2)C[C@@H]2CN(c3ncc(F)cn3)CC[C@@H]21.O=C(O)C(F)(F)F`, the figure is -4.782%; as for `O=C(c1ccco1)N1CCN(Cc2nc(C3CC3)no2)CC1`, -17.27%.

On to `Cn1cccc1C(=O)N1CCC2(CC1)c1nc[nH]c1CCN2S(C)(=O)=O`, for which the “Percent Effect” value was -21.07%. As for `Cc1cccn2cc(CN3CCCC(O)C3)nc12` (centres undefined), the figure is -5.177%; as for `Cc1nc(CNC(=O)NCC(O)c2ccc(F)cc2F)cs1` (centres undefined), -3.131%; as for `O=C(CCNC(=O)NC1CCN(C2CC2)CC1)NCc1ccccc1`, -15.75%. Regarding `Cc1cc(NC(=O)CN2CCOC(Cn3nc(C)cc3C)C2)n(C)n1` (centres undefined), the “Percent Effect” value is given as -0.6717%.

As to `CC(C)Cc1noc(COc2ccc(N(C)C(N)=O)cc2)n1`, the “Percent Effect” value was determined as -17.39%. For `Cc1cnc2c(C(=O)N(C)Cc3cc(C4CC4)[nH]n3)cnn2c1`, the “Percent Effect” value is 88.43%. As for `Cc1cnc(N2CC3(CCN(C(=O)c4cccnc4)C3)C2)nc1.O=C(O)C(F)(F)F`, the figure is -3.598%. As for `CC(C)(CNC(=O)NCCOc1cccc(F)c1)C(N)=O`, the figure is -10.47%; as for `CNC(=O)[C@@H]1C[C@@H](n2cc(-c3ccc(CN4CC=CC4)cc3)nn2)CN1`, 109.8%; as for `COc1ccc2c(c1)CN(Cc1ccco1)C(=O)CCN2CC(C)(C)O`, 126.9%. As for `Cc1nn(C)c(N(C)C)c1CNCc1cccc(Cn2ccnc2)c1`, the “Percent Effect” value came out at 81.6%. For `CCC(CC)C(=O)NC1CCCc2nc(N3CCOCC3)ncc21` (centres undefined), the “Percent Effect” value is 97.19%.

With `Cn1nc2c(cc1=O)CN(Cc1nc(C3CC3)no1)CC2`, the “Percent Effect” value is recorded as 27.59%. As for `CSc1nc2cc(C)n(CC(=O)Nc3nccs3)c2c(=O)n1CC(C)C`, the figure is -4.494%; as for `O=C(c1ccccc1C(F)(F)F)N1CC[C@@H](N2CCC(O)CC2)[C@H](O)C1`, -4.117%; as for `CN(Cc1cccs1)C(=O)c1ccc(=O)n(C)c1`, 1.128%. For the compound `O=C(NCc1nnc2n1CCCCC2)N1CCc2ccccc2C1`, the “Percent Effect” value is 97.78%. As for `Cc1cnc2c(S(=O)(=O)NCC3CCN(C4CC4)C3)cccc2c1` (centres undefined), the figure is -24.19%; as for `CC(C)CNC(=O)CC1OCCc2ccsc21` (centres undefined), -17.3%; as for `Cc1nc[nH]c1CN1CCC(C2CCN(CCc3ccccc3)C2)CC1` (centres undefined), -8.62%. Consider `Cc1nc(CN)cc(N2CCC(O)(c3ccc(Cl)cc3)CC2)n1`, for which the “Percent Effect” value was -14.21%. For `CC(C1CC1)n1nccc1NC(=O)CN(C)C(=O)OC(C)(C)C` (centres undefined), the “Percent Effect” value was 1.565%. As for `CC1c2ncc(COCC3CC3)n2CCN1C.O=C(O)C(F)(F)F` (centres undefined), the figure is -13.39%; as for `CC(C)C(=O)NC1CC2(CCN(CC(=O)N(C)C)CC2)c2ccccc21.O=C(O)C(F)(F)F` (centres undefined), 105.8%; as for `Cc1noc(C)c1CSCc1nc(N)c2ccccc2n1`, -9.423%.

With `CSCC[C@@H](CO)n1ccnc1-c1ccncc1`, the “Percent Effect” value is -26.42%. As for `Cc1ccc(NC2CCN(C(=O)CN(C)C3CC3)CC2)nn1`, the figure is -0.8726%; as for `O=C(c1nc2sccn2c1-c1ncc[nH]1)N1CCCCC1`, 87.63%; as for `O=C(NCCn1ccnc1-c1cc2n(n1)CCNC2)c1ccncc1`, -6.247%. In the case of `O=C(NCC(O)c1cccs1)c1sccc1OC(F)F` (centres undefined), the “Percent Effect” value was found to be 2.411%. As for `Cc1nc2cc(C3CCCCN3C(=O)C3CC3)nn2c(O)c1C` (centres undefined), the figure is 136.9%.
